# Tests used:
# Assay in all cases: PBM binding z-score (relative to random genomic background probes); higher = stronger binding; sequences stand for … in GC…GCGATTGACAGCGTAGAATGAAGG
# [1] = tested on: FXR:RXRa (NR concentration 270 nM, RXRa partner concentration 90 nM)
# Method in brief: (§1)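 Random background probes are the reference for binding z-scores. These scores derive from regression-normalized fluorescence on custom Agilent 4×180K protein-binding microarrays incubated 1 h with ligand-free nuclear receptor dimers. Binding was detected with antibodies against each partner (one per run).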
# [2] = tested on: LXRa:RXRa (NR concentration 270 nM, RXRa partner concentration 90 nM)
# Method in brief: as §1
# [3] = tested on: LXRa homodimer (NR concentration 270 nM)
# Method in brief: as §1
# [4] = tested on: LXRb:RXRa (NR concentration 270 nM, RXRa partner concentration 90 nM)
# Method in brief: as §1
# [5] = tested on: LXRb homodimer (NR concentration 270 nM)
# Method in brief: as §1
# [6] = tested on: PPARa:RXRa (NR concentration 270 nM, RXRa partner concentration 90 nM)
# Method in brief: as §1
# [7] = tested on: PPARg:RXRa (NR concentration 180 nM, RXRa partner concentration 90 nM)
# Method in brief: as §1
# [8] = tested on: PPARg:RXRa 270nM:90nM, anti-RXR (NR concentration 270 nM, RXRa partner concentration 90 nM)
# Method in brief: as §1
# [9] = tested on: PPARg:RXRa 30nM:10nM, anti-RXR (NR concentration 30 nM, RXRa partner concentration 10 nM)
# Method in brief: as §1
# [10] = tested on: PPARg:RXRa 90nM:30nM, anti-RXR (NR concentration 90 nM, RXRa partner concentration 30 nM)
# Method in brief: as §1
Sequence,PBM binding z-score [1],PBM binding z-score [2],PBM binding z-score [3],PBM binding z-score [4],PBM binding z-score [5],PBM binding z-score [6],PBM binding z-score [7],PBM binding z-score [8],PBM binding z-score [9],PBM binding z-score [10]
AGTCAAAGTTCTGGACGAGGTAACGTAAAGCACG,-0.243,-0.501,-0.429,-0.322,-0.689,0.00286,0.557,0.0282,-0.285,0.00624
CCAGACAGGTTAGAAGGTAACTCAGCCTCGATTA,0.224,0.466,0.473,0.483,0.172,0.816,0.402,0.288,-0.236,0.116
GATACAGGGTCAGCTAGAGGCCAGGGTATGGAAA,4.42,2.81,-0.258,2.46,-0.476,4.43,3.61,3.44,0.426,2.14
ATCACTAGGTAAGACTCAGTTCAGTGAAGAACGC,0.15,0.00987,0.227,-0.0165,0.239,0.147,0.394,0.383,0.287,0.0779
ATCTCTAGGTAAAGTTCAGTCAAAGATCGATAGA,1.73,3.21,2.37,1.64,0.899,2.44,3.53,4.45,2.64,4.1
AATACAGGGTCATCGTAGCCCAGAGTACGCACAG,6.98,5.87,2.36,4.47,1,5.89,6.62,6.26,3.25,4.75
TATACAGGGTCAAGGGCCAGAGTACGAATGTCGA,6.63,5.65,1.91,4.4,2.42,5.8,7.15,6.47,3.84,5.91
ACTAGCAGGCCAAGTTTGGGTCACGCAAACAAAG,1.01,0.518,-0.2,1.33,-0.873,2.27,0.556,1.04,-0.0172,0.546
GCTGCTAGGGCAGGTTGGTCAGCTAACGGGTACG,-0.531,-0.752,-0.652,-1.01,-0.94,-0.594,-0.438,-0.678,-1.11,-1.1
TCTATTAGTTGATTAGTGCAACCGAAACAGCGGA,0.567,0.676,0.422,0.608,0.403,0.779,-0.179,2.12,3.55,2.78
TAGCCTAGGTCATTCAGGGGCCAGTAAAGAAAGC,4.75,4.05,0.681,3.17,0.778,3.73,1.61,2.56,0.576,1.76
TTAGCAAGGTGAAGGTCGTTGATCCCTCTGTAGA,1.98,1.6,-0.45,0.97,-0.841,2.38,1.94,3.32,1.18,2.64
CGTCCAAGGTCAGCAGGGCAGTGAAAGCGACGTG,5.27,3.24,-0.203,2.34,-0.623,4.47,3.08,3.74,0.535,2.52
GCGAGTTGGTCAGTAAAAGGTCACACACCGGTCG,3.43,4.42,4.78,4.07,0.343,4.36,3,4.71,2.22,4.23
GCTAGCGGGCCATTTGGGTCACTCAATGACGGGC,-0.0868,-0.0931,-0.975,-0.141,-0.972,1.26,0.395,0.262,-0.653,-0.112
ATCTCTAGGTAAGACTCAGTACAGTGAAGAACGC,0.589,0.377,0.528,0.101,0.88,0.1,0.293,-0.0568,0.341,0.016
CCGACTGGGGCATAAGGTTAACATAAGCCAGCCC,0.54,1.08,-0.335,0.945,-1.21,2.22,2.6,3.42,1.27,2.84
CCTCTGAGGACAACAGGAGGTCAGAGCTGCCAGA,1.9,2.12,1.95,1.33,-0.394,1.88,0.389,0.288,-0.556,-0.276
ATACCGAGGTGATCGTGAGGTCGTTGATACTAAC,1.95,1.69,0.52,1.59,-0.183,1.83,0.57,0.574,-0.146,0.356
CCGATTGGGGCATAAGGTTACCATAAGCCAGCCC,0.433,2.07,-0.331,0.749,-0.968,1.96,1.92,2.87,0.812,2.27
TCGAGTAGGTTACCAATGGGGCATTTAGCTTTCT,0.00953,1.35,-0.662,1.09,-0.721,1.22,0.144,1.33,1.33,1.2
TCATATAGGTAATACAGGTGAACGTCGGCATCTA,0.964,1.09,0.498,1.15,0.51,1.98,1.72,2.78,4.08,3.27
CCTGCTAGGTCAATGGGCAGCTAAAGCAGCTCGC,1.94,1.62,-0.481,0.861,-0.588,2.59,2.02,3.18,0.64,2.19
CCTGCCAGGTCAATGGTCAGCTAAAGCAGCTCGC,3.36,2.51,-0.047,1.96,-0.196,3.48,2.59,3.44,0.524,2.57

# Source: the supplement of paper PMC6555819
